Results filed as inconclusive are left out. The source made the active and inactive calls. The call rests on the fitted dose curve; in most records, active means well fitted inhibition curve with a large enough effect; inconclusive means small, poorly fitted or top-dose-only effect; inactive means no such curve, though single readings can be large or run the other way.
Target: Peptidyl-prolyl cis-trans isomerase NIMA-interacting 1 (Homo sapiens) (UniProt Q13526)
Assay: qHTS Assay to Find Inhibitors of Pin1: Hit Validation using Tamra Binding
Conditions: Pin1 Tamra-peptide displacement, fluorescence polarization, 10 min
Description: The unique chemical properties of Pro allow for the adoption of two completely distinct amide bond conformations (cis and trans). Peptidyl-prolyl cis/trans isomerases (PPIases) are evolutionary conserved enzymes that catalyze cis/trans isomerization of peptidyl-prolyl peptide bonds. Distinct from all other PPIases such as cyclophilins and FK506-binding proteins (FKBPs), Pin1 binds a subset of phos.Ser/Thr-Pro-containing proteins using its protein-targeting WW domain and isomerizes only specific phos.Ser/Thr-Pro bonds, which cannot be effectively catalyzed by other known PPIases. […] The goal of this screen is to find small-molecule inhibitors of Pin1 using a fluorescence polarization competition assay.In the primary screen, a HiFluor-488-labeled peptide binds to the active site of Pin1 and can be displaced by compounds. […] To validate the hits using a different read-out, this Tamra binding assays was used against all the hits identified from the primary screen. […]
Briefly, 2 uL of Pin1 (all columns but column 3, which just receives buffer and serves as negative control) are dispensed into Greiner black solid bottom 1536-well assay plates. […] Finally, plates are transferred to a ViewLux high-throughput CCD imager (PerkinElmer), wherein end-point measurements of fluorescence polarization are acquired. […]

Chain of Peptidyl-prolyl cis-trans isomerase NIMA-interacting 1 (Homo sapiens) (Q13526 whole entry, looked up): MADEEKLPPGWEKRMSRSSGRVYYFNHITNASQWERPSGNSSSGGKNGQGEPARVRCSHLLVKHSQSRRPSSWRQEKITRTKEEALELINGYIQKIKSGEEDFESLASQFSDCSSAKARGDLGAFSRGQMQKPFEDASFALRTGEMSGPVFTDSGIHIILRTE

Compound: Cc1cc2c(C(C)C)c(O)c(O)c(C=O)c2c(O)c1-c1c(C)cc2c(C(C)C)c(O)c(O)c(C=O)c2c1O
- Potency: 1690 nM (active)

Reference: PubChem BioAssay AID624312 (National Center for Advancing Translational Sciences (NCATS), 2012)
